Several values for one entry are separate records, joined by “and”; a condition that tells them apart may be missing. Equal values may be shown once. Some structures have more than one record in an assay (separate samples or runs), and their calls can disagree. Activity calls are given as the source filed them. The calls were made as follows: active = hit-call score of the fitted dose curve at least 0.9, where 1 is the maximum; inactive = score below 0.9.
test: BSK_BT_Bcell_Proliferation: Viability Assessment in the BioMAP Diversity Plus: BT Assay for B cell Proliferation (AID 2284227); conditions: primary human B cells with PBMC
Experimental: BSK_BT is a cell-based, multiplexed-readout assay that uses B cell and peripheral blood mononuclear cells, a human vascular primary cell co-culture, with measurements taken at 24 hours after chemical dosing in a microplate: 96-well plate.BSK_BT_Bcell_Proliferation is an assay component measured in the BSK_BT assay. It measures protein content, a form of viability reporter, as detected with absorbance signals by Sulforhodamine staining technology.Data from the assay component BSK_BT_Bcell_Proliferation was analyzed at the endpoint, BSK_BT_Bcell_Proliferation, in the positive analysis fitting direction relative to DMSO as the negative control and baseline of activity. Using a type of viability reporter, gain or loss-of-signal activity can be used to understand cellular changes in viability. To generalize the intended target to other relatable targets, this assay endpoint is annotated to the 'cell cycle' intended target family, where the subfamily is 'proliferation'.
The levels of cell surface (or secreted, indicated by the prefix "s") biomarker endpoints were measured by ELISA. Overt cytotoxicity to cells in confluent adherent cultures (all systems other than the BT system) was assessed by measuring total protein levels using sulforhodamine B (SRB) staining in parallel cultures at the time of biomarker measurements, indicated as SRB endpoints. For proliferation assays for adherent cell types, individual cell types are cultured at sub-confluence and relative cell numbers quantified by SRB staining at time points optimized for each system (48 h: 3C and CASM3C systems; 72 h: BT and HDF3CGF systems; 96 h: SAg system). SRB was performed by staining cells with 0.1% SRB after fixation with 10% TCA and reading wells at 560 nm.Viability and proliferation of PBMC (T cells) was quantified by Alamar Blue reduction for the SAg and BT systems. For PBMC viability (referred to as PBMC Cytotoxicity within the assay endpoint names), cells were plated (75,000/well in a 96-well plate) and then chemical samples added for 1 h before addition of activators, SEB and TSST-1 (20 ng/mL final concentration each). Cells were incubated for 90 h. Then, Alamar Blue (20 uL/well) (Invitrogen, Cat DAL1100) was added for 6 h, and the plates were read with a fluorescence microplate reader at 546/580 nm (excitation/emission). For PBMC proliferation, cells were plated and activated as above but incubated for only 16 h prior to addition of Alamar Blue. Plates were read after 6 h.

| Structure (SMILES) | outcome | AC50 |
| --- | --- | --- |
| C=C(C)C(=O)OCCC(F)(F)C(F)(F)C(F)(F)C(F)(F)C(F)(C(F)(F)F)C(F)(F)F | inactive |  |
| FC(F)(F)C(F)(F)C(F)(F)C(F)(F)C(F)(F)C(F)(F)C(F)(F)C(F)(F)F | inactive |  |
| FC(F)(F)C(F)(F)C(F)(F)C(F)(F)C(F)(F)C(F)(F)CC1CO1 (stereo not given) | inactive |  |
| FC(F)(F)C(F)(F)C(F)(F)N(C(F)(F)C(F)(F)C(F)(F)F)C(F)(F)C(F)(F)C(F)(F)F | inactive |  |
| Nc1ccc([N+](=O)[O-])cc1O | inactive |  |
| O=C(O)C(F)(F)C(F)(F)F | inactive |  |
| C=CC(=O)OCC(F)(F)C(F)(F)C(F)(F)C(F)(F)COC(=O)C=C |  | 13.7 µM (active) and 12 µM (active) |
| C=CC/C=C/C/C=C/C/C=C/C | inactive |  |
| O=C(O)C(F)(F)C(F)(F)C(F)(F)C(F)(F)C(F)(F)C(F)(F)C(F)(F)C(F)(F)C(F)(F)C(F)(F)C(F)(F)C(F)(F)F | inactive |  |
| FC(F)(F)C(F)(F)CNCC(F)(F)C(F)(F)F | inactive |  |
| O=C(O)C(F)(F)C(F)(F)C(F)(F)C(F)(F)C(F)(F)C(F)(F)C(F)(F)C(F)(F)Cl |  | 8.64 µM (active) and 37.3 µM (active) |
| C=CC(F)(F)C(F)(F)C(F)(F)C(F)(F)C(F)(F)C(F)(F)C(F)(F)C(F)(F)C=C | inactive |  |
| O=C(O)C(F)(F)C(F)(F)C(F)(F)C(F)(F)F | inactive |  |
| CCCCCCCCCCCCCCCC[N+](C)(C)Cc1ccccc1 |  | 2.44 µM (active) |
| CS(C)(=O)=O | inactive |  |
| C=C(C)C(=O)OCC(F)(F)C(F)(F)C(F)(F)F | inactive | 2.27 µM (active) |
| OCC(F)(F)C(F)(F)C(F)(F)C(F)(F)C(F)(F)C(F)F | inactive |  |
| CCO[Si](CCC(F)(F)C(F)(F)C(F)(F)C(F)(F)C(F)(F)C(F)(F)F)(OCC)OCC | inactive |  |
| O=P(O)(O)OCCC(F)(F)C(F)(F)C(F)(F)C(F)(F)C(F)(F)C(F)(F)F | inactive |  |

| Structure (SMILES) | outcome | AC50 |
| --- | --- | --- |
| CO[Si](OC)(c1ccccc1)c1ccccc1 | inactive |  |
| O=C(O)C(F)(OC(F)(F)C(F)(OC(F)(F)C(F)(OC(F)(F)C(F)(F)C(F)(F)F)C(F)(F)F)C(F)(F)F)C(F)(F)F (stereo not given) | inactive |  |
| OCC(F)(F)C(F)(F)C(F)(F)F | inactive |  |
| O=C(CC(=O)C(F)(F)C(F)(F)F)C(F)(F)F | inactive |  |
| COC(=O)CCC(F)(F)C(F)(F)C(F)(F)C(F)(F)F | inactive |  |
| O=C(Cl)C(F)(F)C(F)(F)C(F)(F)C(F)(F)C(F)(F)C(F)(F)C(F)(F)C(F)(F)F | inactive |  |
| OCC(F)(F)C(F)(F)C(F)(F)C(F)(F)C(F)(F)C(F)(F)F | inactive | 47.7 µM (active) |
| CCCCCCC(C)OC(=O)CCCCC(=O)OC(C)CCCCCC (stereo not given) | inactive |  |
| FC(F)(F)C(F)(F)C(F)(F)C(F)(F)C(F)(F)C(F)(F)C(F)(F)C(F)(F)CCS | inactive |  |
| O=S(=O)(O)C(F)(F)C(F)(F)C(F)(F)C(F)(F)C(F)(F)C(F)(F)C(F)(F)F | inactive |  |
| C=C(C)C(=O)OCC(F)(F)C(F)(F)C(F)(F)C(F)(F)C(F)(F)C(F)(F)C(F)(F)F | inactive |  |
| O=C(O)C(F)(F)C(F)(F)C(F)(F)C(F)(F)C(F)(F)C(F)(F)C(F)(F)C(F)(F)C(F)(F)C(F)(F)C(F)(F)C(F)(F)C(F)(F)F | inactive |  |
| FC(F)(F)C(F)(F)C(F)(F)C(F)(F)C(F)(F)CCI | inactive |  |
| O=C(O)C(F)(F)C(F)(F)C(F)(F)C(F)(F)C(F)(F)C(F)(F)C(F)(F)C(F)(F)C(F)(F)C(F)F | inactive | 16.4 µM (active) |
| FC(F)(I)C(F)(F)C(F)(F)C(F)(F)I |  | 52.2 µM (active) and 54.9 µM (active) and 48.7 µM (active) |
| FC(F)(F)C(F)(F)C(F)(F)C(F)(F)CCI | inactive |  |
| C=CC(=O)OCC(F)(F)C(F)(F)C(F)(F)C(F)(F)C(F)(F)C(F)(F)C(F)(F)F | inactive |  |
| O=C(O)C=C(C(F)(F)F)C(F)(F)F |  | 30 µM (active) |

From PubChem BioAssay (EPA / NIEHS)
